In assay [1] the test system is Plasmodium falciparum Sir2 (PF13_0152, Sir2A). The assay is described as follows: pfSir2 binders on small-molecule microarrays, primary screen, biochemical, small-molecule microarray, 635 nm fluorescence (AID 1098).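 Further: score merges spot fluorescence intensity with its signal-to-noise ratio.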 The note with it: small-molecule microarray binding, fluorescence 635 nm; higher = more signal.
A short description of assay [2]: small-molecule microarray binders of probe aDKK1, primary screen, biochemical, biotinylated probe, 635/667 nm fluorescence (AID 1099).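 Further: score merges 667nm spot fluorescence with signal to noise across triplicate slides.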 The note with it: higher = more signal.
A short description of assay [3]: small-molecule microarray binders of probe aCHRDL2, primary screen, biochemical, biotinylated probe, 635/667 nm fluorescence (AID 1100). The note with it: higher = more signal.
The nature of assay [4]: splicing luciferase reporter signal modulators, primary screen, spliceosome inhibition project, cell-based, HEK293, splice +/- reporter (AID 1101).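 Further: HEK293 cells carrying a splicing-competent luciferase reporter gene; test concentration not given here.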 The note with it: luminescence, 24 h, higher = more signal, called active from +8 up or from −8 down.
Assay [5] addresses Fibroblast growth factor 10 (Homo sapiens) (UniProt O15520). The assay is described as follows: FGF10 binders on small-molecule microarrays, primary screen, biochemical, small-molecule microarray, 635 nm fluorescence (AID 1102). The note with it: FGF10 binding, fluorescence 635 nm, higher = more signal.
Assay [6] has as its system glycogen synthase kinase-3 (GSK3A per assay name; protocol says GSK3B). As to the kind of experiment: GSK3 binders on small-molecule microarrays, primary screen, biochemical, small-molecule microarray, 635 nm fluorescence, GSK3A (AID 1103). Further: the record names both GSK3A and GSK3B. The note with it: small-molecule microarray binding, fluorescence 635 nm; higher = more signal.
Assay [7] deals with Epidermal growth factor receptor (Homo sapiens) (UniProt P00533). As to the kind of experiment: EGFR binders on small-molecule microarrays, primary screen, biochemical, small-molecule microarray, 635 nm fluorescence (AID 1104).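 Further: score merges 667 nm emission intensity with spot signal to noise over triplicate slides.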 The note with it: EGFR binding, higher = more signal.
Sequence of Epidermal growth factor receptor (Homo sapiens) (P00533 whole entry, looked up): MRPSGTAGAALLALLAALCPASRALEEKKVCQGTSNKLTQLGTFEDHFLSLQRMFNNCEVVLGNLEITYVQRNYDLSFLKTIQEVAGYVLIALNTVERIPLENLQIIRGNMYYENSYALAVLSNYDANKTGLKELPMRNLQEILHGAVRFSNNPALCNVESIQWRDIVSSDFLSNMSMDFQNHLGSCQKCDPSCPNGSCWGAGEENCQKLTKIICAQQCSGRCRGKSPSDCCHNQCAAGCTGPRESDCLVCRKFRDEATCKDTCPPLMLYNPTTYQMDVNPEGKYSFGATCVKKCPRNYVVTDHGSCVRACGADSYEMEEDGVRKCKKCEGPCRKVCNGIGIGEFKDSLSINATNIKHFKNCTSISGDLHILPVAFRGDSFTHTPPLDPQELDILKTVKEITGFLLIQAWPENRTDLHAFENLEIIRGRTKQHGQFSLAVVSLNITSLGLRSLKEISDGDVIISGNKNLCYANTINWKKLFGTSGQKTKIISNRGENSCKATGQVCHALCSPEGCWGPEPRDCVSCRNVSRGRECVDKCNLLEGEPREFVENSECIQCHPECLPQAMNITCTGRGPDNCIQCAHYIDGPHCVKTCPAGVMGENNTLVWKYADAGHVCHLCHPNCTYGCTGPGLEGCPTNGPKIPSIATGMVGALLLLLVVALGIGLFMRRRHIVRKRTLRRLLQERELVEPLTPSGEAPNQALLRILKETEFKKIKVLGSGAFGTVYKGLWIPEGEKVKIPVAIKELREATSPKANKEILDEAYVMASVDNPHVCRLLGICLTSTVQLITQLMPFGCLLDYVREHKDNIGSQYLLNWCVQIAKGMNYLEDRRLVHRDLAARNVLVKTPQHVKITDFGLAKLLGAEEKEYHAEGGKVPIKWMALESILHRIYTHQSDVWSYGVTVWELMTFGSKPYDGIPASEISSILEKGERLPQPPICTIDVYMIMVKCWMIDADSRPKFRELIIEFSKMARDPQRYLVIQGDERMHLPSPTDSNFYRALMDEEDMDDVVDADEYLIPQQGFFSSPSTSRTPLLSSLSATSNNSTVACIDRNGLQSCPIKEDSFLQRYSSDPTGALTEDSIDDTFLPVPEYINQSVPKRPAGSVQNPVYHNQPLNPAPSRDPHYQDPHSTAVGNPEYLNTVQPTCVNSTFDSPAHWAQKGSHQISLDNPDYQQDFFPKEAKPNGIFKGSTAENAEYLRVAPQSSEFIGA
For assay [8], the target named is Follistatin-related protein 3 (Homo sapiens) (UniProt O95633). The assay is described as follows: FSTL3 binders on small-molecule microarrays, primary screen, biochemical, small-molecule microarray, 635 nm fluorescence (AID 1105).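 Further: score merges emission near 667 nm and signal to noise per printed spot across three slides.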 The note with it: FSTL3 binding, higher = more signal.
Sequence of Follistatin-related protein 3 (Homo sapiens) (O95633 whole entry, looked up): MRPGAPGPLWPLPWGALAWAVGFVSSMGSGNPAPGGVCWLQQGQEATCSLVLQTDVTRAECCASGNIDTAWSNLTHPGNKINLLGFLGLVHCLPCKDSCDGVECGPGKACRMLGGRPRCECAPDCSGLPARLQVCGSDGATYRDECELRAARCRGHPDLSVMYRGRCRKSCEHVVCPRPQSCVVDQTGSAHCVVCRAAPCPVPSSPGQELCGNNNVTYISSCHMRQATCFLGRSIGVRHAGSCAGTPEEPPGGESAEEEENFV
The target of assay [9] is Dickkopf-related protein 1 (Homo sapiens) (UniProt O94907). The assay is described as follows: DKK1 binders on small-molecule microarrays, primary screen, biochemical, small-molecule microarray, 635 nm fluorescence scan (AID 1106).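 Further: score merges emission near 667 nm with signal to noise over three replicate slides.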 The note with it: DKK1 binding, higher = more signal.
Sequence of Dickkopf-related protein 1 (Homo sapiens) (O94907 whole entry, looked up): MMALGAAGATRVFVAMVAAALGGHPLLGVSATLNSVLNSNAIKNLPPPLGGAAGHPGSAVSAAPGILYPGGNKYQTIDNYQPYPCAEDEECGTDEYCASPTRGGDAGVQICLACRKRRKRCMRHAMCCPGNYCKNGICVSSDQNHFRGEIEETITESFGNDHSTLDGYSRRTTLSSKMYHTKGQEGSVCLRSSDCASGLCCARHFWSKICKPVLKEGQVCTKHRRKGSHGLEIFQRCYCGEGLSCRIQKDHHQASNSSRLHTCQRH
The subject of assay [10] is Inhibin beta A chain (activin A). The assay is described as follows: INHBA (activin A) binders on microarrays, primary screen, biochemical, small-molecule microarray, 635 nm fluorescence scan (AID 1107).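 Further: mouse activin A protein probed at 4.33 µg/mL on printed slides; score merges bound-protein fluorescence near 667 nm with spot signal-to-noise.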 The note with it: small-molecule microarray binding, higher = more signal.
Assay [11] concerns Human papillomavirus type 1a protein E7 (residues 44-93). The assay is described as follows: HPV1a E7 fragment binders on microarrays, primary screen, biochemical, small-molecule microarray, residues 44-93, 635 nm fluorescence (AID 1108).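 Further: E7 fragment applied at 1 µg/mL in TBST for 1 h at 4 C; score combines spot fluorescence with its signal to noise ratio.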 The note with it: small-molecule microarray binding, fluorescence 635 nm; higher = more signal.
The nature of assay [12]: modulators of HCV replicon luciferase signal, primary screen, HCV replication inhibitor project, Huh7 cells, luciferase reporter (AID 1109).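 Further: huh7 hepatoma cells harbouring a luciferase neomycin HCV replicon reporter; luciferase luminescence as measure of HCV replicon replication; test concentration not given here.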 The note with it: 48 h, higher = more signal.
The target of assay [13] is Left-right determination factor 2 (Homo sapiens) (UniProt O00292). As to the kind of experiment: LEFTY2 binders on small-molecule microarrays, primary screen, biochemical, small-molecule microarray, 635 nm fluorescence scan (AID 1110). The note with it: LEFTY2 binding, higher = more signal.
Sequence of Left-right determination factor 2 (Homo sapiens) (O00292 whole entry, looked up): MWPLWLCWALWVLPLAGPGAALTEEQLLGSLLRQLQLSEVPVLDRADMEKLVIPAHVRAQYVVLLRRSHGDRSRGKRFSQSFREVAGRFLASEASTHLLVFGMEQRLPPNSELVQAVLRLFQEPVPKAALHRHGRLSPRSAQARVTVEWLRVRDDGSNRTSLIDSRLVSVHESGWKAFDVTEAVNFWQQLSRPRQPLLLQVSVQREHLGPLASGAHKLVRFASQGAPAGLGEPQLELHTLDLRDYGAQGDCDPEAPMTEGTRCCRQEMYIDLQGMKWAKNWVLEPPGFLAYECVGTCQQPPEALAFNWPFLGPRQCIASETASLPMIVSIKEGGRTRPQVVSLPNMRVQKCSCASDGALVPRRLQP
Assay [14] addresses Calmodulin-1 (Homo sapiens) (UniProt P0DP23). As to the kind of experiment: CALM1 binders on microarrays, EGTA buffer, profiling panel, biochemical, small-molecule microarray, Cy5-labelled CALM1 (AID 1111).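 Further: labelled calmodulin applied in Tris saline Tween buffer holding calcium plus EGTA and DTT.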 The note with it: Cy5-CALM1 binding fluorescence, higher = more signal.
Assay [15] shares this target. As to the kind of experiment: calcium-bound CALM1 binders on microarrays, profiling panel, artefact control for SMM control-protein annotation, biochemical, small-molecule microarray, Cy5-labelled CALM1, plus calcium (AID 1112).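 Further: score merges spot fluorescence with signal to noise from triplicate slides.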 The note with it: Cy5-CALM1 binding fluorescence, higher = more signal.
Assay [16] can be described thus: small-molecule microarray binders of probe aWnt5a, primary screen, biochemical, biotinylated probe, 635/667 nm fluorescence (AID 1113).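 Further: score merges 667 nm fluorescence intensity with signal-to-noise per printed feature.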 The note with it: higher = more signal.
Assay [17] is described as follows: small-molecule microarray binders of probe aShh, primary screen, biochemical, biotinylated probe, 635/667 nm fluorescence (AID 1114).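 Further: probe is biotin-labelled aShh protein from a stem cell growth factor screen; measures binding of labelled protein to compounds printed on the slide; score merges feature fluorescence at 667 nm with signal-to-noise.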 The note with it: higher = more signal.
The nature of assay [18]: small-molecule microarray binders of probe aNog, primary screen, biochemical, biotinylated probe, 635/667 nm fluorescence (AID 1115).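 Further: probe is biotinylated aNog protein used at 0.15 µg/mL for 1 h at 4 C; z-score combines 667 nm fluorescence of each spot with its signal to noise.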 The note with it: higher = more signal.
The target in assay [19] is Torsin-1A-interacting protein 1 (Homo sapiens) (UniProt Q5JTV8). As to the kind of experiment: LAP1 binders from COS7 cell lysate, primary screen, small-molecule microarray, 635/667 nm fluorescence (AID 1116). The note with it: COS7-hLAP1 lysate binding, 635 nm fluorescence, higher = more signal.
Sequence of Torsin-1A-interacting protein 1 (Homo sapiens) (Q5JTV8 whole entry, looked up): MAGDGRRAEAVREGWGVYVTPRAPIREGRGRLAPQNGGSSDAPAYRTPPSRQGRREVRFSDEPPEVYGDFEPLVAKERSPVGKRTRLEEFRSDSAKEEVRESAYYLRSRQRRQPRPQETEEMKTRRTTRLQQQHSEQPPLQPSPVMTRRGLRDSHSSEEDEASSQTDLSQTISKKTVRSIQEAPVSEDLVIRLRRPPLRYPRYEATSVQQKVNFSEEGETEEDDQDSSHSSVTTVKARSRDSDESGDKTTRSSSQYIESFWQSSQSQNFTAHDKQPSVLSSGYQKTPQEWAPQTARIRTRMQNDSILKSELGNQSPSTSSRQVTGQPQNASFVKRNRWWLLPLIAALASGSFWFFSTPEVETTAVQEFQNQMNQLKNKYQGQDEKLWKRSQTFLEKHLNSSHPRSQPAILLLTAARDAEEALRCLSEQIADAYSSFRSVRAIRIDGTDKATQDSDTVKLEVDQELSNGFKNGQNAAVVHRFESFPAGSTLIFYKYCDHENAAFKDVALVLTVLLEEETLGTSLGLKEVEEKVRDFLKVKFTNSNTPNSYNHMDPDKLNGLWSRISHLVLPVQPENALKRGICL
The target of assay [20] is Alpha-bungarotoxin (Bungarus multicinctus) (UniProt P60615). As to the kind of experiment: alpha-bungarotoxin binders on microarray, profiling panel, artefact control for SMM control protein annotation, biochemical, small-molecule microarray, Alexa647 label, 635/667 nm fluorescence (AID 1117). The note with it: alpha-BTX-A647 binding fluorescence, higher = more signal.
Sequence of Alpha-bungarotoxin (Bungarus multicinctus) (P60615 whole entry, looked up): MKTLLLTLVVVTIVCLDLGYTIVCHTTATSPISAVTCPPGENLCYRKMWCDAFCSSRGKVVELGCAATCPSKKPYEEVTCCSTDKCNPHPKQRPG

Molecules are shown by their SMILES. Activity calls are given as the source filed them.

Sequence of Fibroblast growth factor 10 (Homo sapiens) (O15520 whole entry, looked up): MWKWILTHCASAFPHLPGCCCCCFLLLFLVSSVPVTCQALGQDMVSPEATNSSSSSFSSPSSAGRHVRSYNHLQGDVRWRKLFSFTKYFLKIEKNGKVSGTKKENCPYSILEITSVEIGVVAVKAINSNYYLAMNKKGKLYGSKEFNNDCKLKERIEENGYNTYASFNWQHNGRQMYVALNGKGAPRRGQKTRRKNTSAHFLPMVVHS

As to `CCOC(=O)C1=CCC(c2cc3ccccc3[nH]2)N(CCN2CC(C(=O)OCC)=CCC2c2cc3ccccc3[nH]2)C1` (stereo not given), the composite z-score came out at 0.497 in [1]; 0.237 in assay [2]; 0.368 in assay [3]; 0.631 in assay [5]; 1.03 in assay [6]; 0.149 in [7]. Besides, the composite z-score in assay [8] was 0.673; in assay [9], 0.0665; in assay [10] it was 1.14; in assay [11], 1.34; in [13] it was 0.0083; in assay [14], 0.884. Moreover, the composite z-score was -0.608 in [15]; -0.0203 in assay [16]; 0.0639 in assay [17]; 0.302 in assay [18]; 0.0389 in [19]; 0.927 in assay [20]. Moreover, the values for the z-score in [4] and in assay [12] were -1.3 (inactive) and -1.87, respectively.

With `C=CC[C@@]1(C(=O)N(C)C)N=C(c2ccc(OCCCO)cc2)O[C@@H]1c1ccccc1CN=[N+]=[N-]`, the composite z-score was 0.964 in assay [1]; 1.19 in assay [2]; 1.13 in assay [3]; 1.42 in assay [5]; 1.33 in assay [6]; 0.493 in [7]. Besides, the composite z-score in assay [8] was determined as 1.38; in [9], 0.488; in [10], 1.23; in assay [11], 1.42; in assay [13], 0.681; in [14], 1.79. Also, the composite z-score in assay [15] turned out to be 0.366; in assay [16] it was 0.0293; in assay [17] it was 0.246; in assay [18] it was 0.0919; in assay [19] it was 1.23; in assay [20], 1.35. Also, the z-score in assay [4] is -0.475 (inactive); in [12], -2.67.

`COC(=O)C(CC#Cc1ccc2c(c1)[C@]1(C(=O)N2)[C@H](C(=O)NC[C@H](O)c2ccccc2)[C@H]2C(=O)O[C@H](c3ccccc3)[C@H](c3ccccc3)N2[C@@H]1c1ccccc1OCCO)C(=O)OC`: the composite z-score in assay [1] stood at 1.19; in assay [2] it was 0.138; in [3] it was 0.141; in [5] it was 1.22; in [6] it was 1.19; in assay [7] it was 0.308. Besides, the composite z-score in assay [8] was 0.866; in assay [9], 0.502; in assay [10] it was 0.205; in [11], 1.45; in [13], 0.441; in assay [14], 0.413. The composite z-score is -0.0643 in assay [15]; -0.1 in [16]; -0.167 in [17]; 0.149 in [18]; 1.67 in assay [19]; 1.61 in assay [20]. In addition, the z-score in assay [4] is 0.163 (inactive); in assay [12] it was -1.92.

Consider `COc1ccc(C(O)C2C=CC3C(=O)N(c4ccccc4)C(=O)C3N2Nc2ccc([N+](=O)[O-])cc2)c2ccccc12` (stereo not given), for which the composite z-score in assay [1] worked out at 1.2; in assay [2], 0.662; in assay [3], 0.88; in assay [5], 0.981; in assay [6] it was 1.32; in assay [7], 0.385. Besides, the composite z-score is 1 in assay [8]; 0.226 in [9]; 0.642 in assay [10]; 1.45 in [11]; -0.0163 in assay [13]; 1.86 in [14]. Moreover, the composite z-score in assay [15] is 0.554; in assay [16], 0.062; in assay [17] it was 0.204; in [18], 1.61; in assay [19], 1.6; in assay [20], 2.54. In addition, the values for the z-score in assay [4] and in [12] were -0.707 (inactive) and -0.749, respectively.

Take `CN(C)CCCNC(=O)[C@@H]1c2ccccc2C(=O)N(Cc2ccccc2C(F)(F)F)[C@H]1c1ccc(CO)cc1`: the composite z-score in assay [1] is -0.722; in assay [2], 0.908; in assay [3] it was 0.706; in assay [5] it was -0.728; in assay [6], 0.355; in assay [7], -0.899. Besides, the composite z-score in assay [8] is -0.58; in [9] it was -0.759; in assay [10], 0.764; in assay [11], -0.242; in assay [13] it was -1.42; in assay [14], -0.206. Moreover, the composite z-score is -0.263 in [15]; -0.1 in assay [16]; -0.138 in assay [17]; -0.163 in [18]; 0.689 in assay [19]; 0.542 in assay [20]. Also, the z-score in [4] is 0.0896 (inactive); in assay [12] it was -1.68.

The values are drawn from PubChem BioAssay.
